D3 antag: antagonists of human D3 dopamine receptor; max response, negative = inhibition, %; AID 652054; 360,000 tested, 2.5% active; D3R cells, DiscoveRx beta-arrestin luminescence, antagonist mode; hits give low values; in the data active = max response below about -50%; inconclusive = no clear call, values can overlap the other calls
Target sequence (P35462 whole entry, looked up): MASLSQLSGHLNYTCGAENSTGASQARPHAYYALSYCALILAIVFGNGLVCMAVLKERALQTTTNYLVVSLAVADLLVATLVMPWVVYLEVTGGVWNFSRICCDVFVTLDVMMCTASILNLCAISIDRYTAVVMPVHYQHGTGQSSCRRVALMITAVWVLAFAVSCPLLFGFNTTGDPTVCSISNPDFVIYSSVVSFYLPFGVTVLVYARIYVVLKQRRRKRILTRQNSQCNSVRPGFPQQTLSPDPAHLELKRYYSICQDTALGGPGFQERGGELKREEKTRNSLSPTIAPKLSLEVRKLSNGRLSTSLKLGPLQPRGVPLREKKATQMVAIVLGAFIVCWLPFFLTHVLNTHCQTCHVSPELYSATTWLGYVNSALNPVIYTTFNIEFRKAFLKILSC
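Cells plated overnight at 1500 cells/well, then exposed to library compounds with dopamine controls for 90 minutes at 37 degrees C. DiscoveRx reagent added for 30–60 minutes at room temperature; luminescence read, quantitative HTS format.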
KB-V1 cytotox: kills drug-selected multidrug resistant KB-V1 cells; KB-V1 MDR cells viability, CellTiter-Glo, 72 h; Potency, µM (series often up to 46.1 µM), usual class: cytotoxic; 400,000 tested, 3.4% active; AID 1347076; also: nearly all actives have a fitted effect of over 60% in size
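Cells of the MDR subline KB-V1 are plated, dosed with compound at multiple concentrations, and incubated 72 h at 37 degrees C; CellTiter-Glo is then added and luminescence read after 10 min.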
SW480 rereplic: induces DNA re-replication in SW480 colon adenocarcinoma cells | SW480 DNA re-replication, Hoechst DNA content imaging, 48 h | Potency, µM (series often up to 46.1 µM), usual class: activators | 340,000 tested, 1.8% active | AID 624297; also: nearly all actives have a fitted effect of over 55% in size
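Treated cells incubate 48 hr (37 C, 5% CO2), are stained 40 min with Hoechst, and nuclear fluorescence is enumerated; a rise in nuclei with high DNA signal marks re-replication.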
DRD3 agonist: activates the human D3 dopamine receptor. P35462. D3R DiscoveRx beta-arrestin cells, luminescence, 90 min. max activation, %. 410,000 tested, 0.58% active; in the data active = max activation above about 30%
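Agonist mode: compounds and dopamine controls were applied to plated cells for 90 min at 37 degrees C after an overnight attachment at 1500 cells/well. Luminescent read-out followed 30 - 60 minutes at room temperature with DiscoveRx detection reagent.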
KB-3-1 tox: KB-3-1 parental cell cytotoxicity; KB-3-1 viability, CellTiter-Glo ATP luminescence, 72 h; 400,000 tested, 1.4% active; Potency, µM (titrated, usually from 46.1 µM), most hits filed as cytotoxic; AID 1347075; also: nearly all actives have a fitted effect of over 60% in size
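KB-3-1 cells, DMEM (no phenol red) + 10% FBS; compound by pin transfer, 72 h, 37 °C. Readout: CellTiter-Glo luminescence after 10 min. Data normalized, curve-fitted.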
MCF10A rerep: inducers of DNA re-replication in MCF 10A breast cells. 350,000 tested, 2.9% active. MCF 10A DNA re-replication, Hoechst nuclear intensity, 48 h. AID 624296. Potency, µM (titrated, usually from 46.1 µM), actives largely listed as activators; also: nearly all actives have a fitted effect of over 50% in size
Of the large screens only hits and unclear results are named; the others gave an inactive call; ! = not active in a repeat. Only some compounds are listed: those with a hit (about 8.9% of all), similar ones and a draw of the others. Unless noted, calls follow the shape of the dose curve; as a rule, active = well fitted curve in the direction sought with a large enough effect; inconclusive = small, poorly fitted or top-dose-only effect, or another doubt; inactive = no such curve, though single readings can be large; an effect the other way counts as inactive or inconclusive.

COc1ccc(-c2nn(CC(=O)NCc3ccccc3)c3c2cnc2ccc(F)cc23)cc1	none (no result: D3 antag, SW480 rereplic, MCF10A rerep)
Oc1ccc(-c2nc3ncccn3c2Nc2ccc3c(c2)OCO3)cc1	D3 antag -55
CCOC(=O)C(=CNc1cccc(C)c1C)C(=O)OCC	DRD3 agonist 39
COc1ccc(C[C@H]2CN3C(=NC[C@@H]3C(C)C)N2C[C@H](C)NC(=O)c2ccc(C)c(Br)c2)cc1	D3 antag -76, KB-3-1 tox inconclusive
Oc1cc(CNCc2ccccc2)c(O)cc1CNCc1ccccc1	SW480 rereplic 13µM, MCF10A rerep inconclusive
O=C(CCS(=O)(=O)Cc1ccccc1)Nc1nc2c(s1)CCCC2	D3 antag -103, KB-V1 cytotox inconclusive, KB-3-1 tox inconclusive
COC1=CCC2([N+](=O)[O-])CN(CCO)CC1([N+](=O)[O-])C2 (stereo not drawn)	none
COc1ccc(NC(=O)C2COc3ccccc3O2)cc1S(=O)(=O)N1CCOCC1 (stereo not drawn)	KB-V1 cytotox 13µM
COc1ccc(C(=O)Nc2ccc(OCc3cc(=O)n4ccccc4n3)cc2)cc1	none (no result: D3 antag, KB-V1 cytotox, SW480 rereplic, KB-3-1 tox, MCF10A rerep)
CCN(CC)c1ccc(/C=C2\C=Cc3ccccc32)cc1	KB-3-1 tox inconclusive (no result: D3 antag, SW480 rereplic, DRD3 agonist, MCF10A rerep)
Cc1cccc(NC(=S)NCc2cccn2C)c1	KB-3-1 tox 20.6µM
COc1ccccc1NC(=O)C[n+]1ccccc1C	none
COc1cc(OC)c(NC(=O)CSc2nc3ccncc3[nH]2)cc1Cl	none (no result: D3 antag, SW480 rereplic, MCF10A rerep)
COC(=O)c1ccccc1NC(=O)CN1CCCCC1	MCF10A rerep inconclusive
CC1CN(S(=O)(=O)c2cc(C(=O)N(C)Cc3cccs3)ccc2Cl)CC(C)O1 (stereo not drawn)	KB-V1 cytotox 10µM
COc1ccc(F)cc1S(=O)(=O)NCC(c1ccco1)S(=O)(=O)c1cccs1 (stereo not drawn)	none (no result: D3 antag, KB-V1 cytotox, SW480 rereplic, KB-3-1 tox, MCF10A rerep)
COc1cc(/C=C/C(=O)OC2CC3CCC2(C)C3(C)C)ccc1O (stereo not drawn)	D3 antag -50, KB-3-1 tox inconclusive, MCF10A rerep inconclusive
N=c1c(C(=O)NCCc2ccccc2)cc2c(=O)n3ccccc3nc2n1CC1CCCO1 (stereo not drawn)	SW480 rereplic 2.6µM, MCF10A rerep 18µM
CC(C)(C)NCCOc1ccc(Br)cc1	D3 antag -52
Oc1ccc(-c2csc(-c3cccnc3)n2)c(O)c1	KB-V1 cytotox inconclusive, SW480 rereplic inconclusive, KB-3-1 tox 5.8µM, MCF10A rerep inconclusive
CCOC(=O)c1c(N)sn(-c2ccccc2)c1=S	none
Cc1cc(N(C)C)ccc1N=Nc1ccc2ncccc2c1	none
CC1C(=O)CC(c2ccccc2)N(C)C1c1ccccc1 (stereo not drawn)	D3 antag -79, MCF10A rerep 26µM
Cc1nc(-c2ccccc2O)n(S(=O)(=O)N(C)C)n1	DRD3 agonist 31
COc1ccccc1C(CCN(Cc1cccs1)C(C)=O)c1ccco1 (stereo not drawn)	none
COc1ccc(NC(=O)C(=O)NCCc2csc3nc(-c4ccccc4F)nn23)cc1OC	none (no result: D3 antag, SW480 rereplic, MCF10A rerep)
Cc1ccc(NS(=O)(=O)c2ccc(NC(=O)c3ccc(Br)o3)cc2)c(C)c1	KB-V1 cytotox 18µM, KB-3-1 tox 21µM, MCF10A rerep inconclusive
CCn1c(C(=O)OC)cc2c1ccn2-c1ccc(F)cc1	D3 antag -77, SW480 rereplic inconclusive
CCc1ccccc1NC(=O)C(C)n1nc(-c2ccc(C)c(C)c2)ccc1=O (stereo not drawn)	none (no result: D3 antag, SW480 rereplic, MCF10A rerep)
CCn1c(SCC(=O)Nc2cc(C(C)(C)C)nn2-c2ccccc2)nnc1-c1cccs1	KB-V1 cytotox inconclusive, SW480 rereplic inconclusive
Cc1ccccc1COc1cccn2c(N(C)C(=O)CCC3CCCC3)c(C)nc12	none (no result: SW480 rereplic, MCF10A rerep)
CC1CC(C)CN(CCCCOc2ccc([N+](=O)[O-])cc2)C1 (stereo not drawn)	D3 antag -82, KB-V1 cytotox inconclusive
Cc1cc(N2CCOCC2)nc2ccc(NC(=O)CCC(=O)N3CCC(C)CC3)cc12	none
CC(C)Cn1nc(NC(=O)c2ccco2)c2cc3ccccc3nc21	KB-V1 cytotox inconclusive, SW480 rereplic 16.4µM, KB-3-1 tox inconclusive, MCF10A rerep inconclusive
OC(COc1c(F)cc(Br)cc1F)CN1CCc2ccccc2C1 (stereo not drawn)	D3 antag -111
CCc1nc(SCC(=O)Nc2nc3c(s2)CCCC3)c2ccccc2n1	SW480 rereplic inconclusive, KB-3-1 tox inconclusive
COc1ccccc1-[n+]1c(C)cc(/C=C2\Sc3ccccc3N2C)cc1C	KB-V1 cytotox 9.2µM, SW480 rereplic 23µM, KB-3-1 tox 0.29µM, MCF10A rerep inconclusive
O=C1NN(c2ccc(F)cc2)C(=O)/C1=C/c1cccs1	D3 antag -63
COc1ccc(C)cc1-n1nnc(-c2nc(-c3ccccc3Cl)no2)c1N	none (no result: D3 antag, SW480 rereplic, MCF10A rerep)
Cc1ccc2c(=O)c(CN3CCCCCC3)c(C)[nH]c2c1C	none
CN1CCN(C(=O)/C(=C/c2ccccc2)c2ccccc2)CC1	D3 antag -59, KB-3-1 tox inconclusive
Cc1c(-c2csc(N)n2)cnn1C	DRD3 agonist 42
COc1cccc(NC(=O)Cn2cc(C=O)c3ccccc32)c1	KB-V1 cytotox inconclusive
Cc1cc(C)cc(N2C(=O)CC(c3ccc(C(F)(F)F)cc3)C3=C2COC3=O)c1 (stereo not drawn)	none (no result: D3 antag, SW480 rereplic, MCF10A rerep)
CCc1ccc(NC(=O)C2CCCN(S(=O)(=O)c3cccc4cccnc34)C2)cc1 (stereo not drawn)	none (no result: D3 antag, KB-V1 cytotox, SW480 rereplic, KB-3-1 tox, MCF10A rerep)
Cc1ccccc1OCc1nc2ccccc2c(=O)n1N	none
CCC(C)C(=O)OC1CCC=C2C=CC(C)C(CCC3CC(O)CC(=O)O3)C21 (stereo not drawn)	KB-V1 cytotox 18.4µM, SW480 rereplic inconclusive, KB-3-1 tox 13µM
CCCc1nc(SCC(=O)c2ccccc2)c2c(=O)n(C)c(=O)n(C)c2n1	DRD3 agonist 31
CCOc1ccc(NC(=O)CSc2nc3ccsc3c(=O)n2CCC(C)C)cc1	none (no result: D3 antag, KB-V1 cytotox, SW480 rereplic, KB-3-1 tox, MCF10A rerep)
CC(=O)Nc1ccc(S(=O)(=O)N2CCCC2C(=O)Nc2ccc3c(c2)OCCO3)cc1 (stereo not drawn)	none
COC(=O)c1cc(S(=O)(=O)N(Cc2ccccc2)C(C)(C)C)c[nH]1	SW480 rereplic 6.5µM, KB-3-1 tox inconclusive, MCF10A rerep 23µM
Cn1c(NCCCN2CCOCC2)nc2c1c(=O)n(Cc1ccc(Cl)cc1)c(=O)n2C	KB-V1 cytotox 18.4µM
Cc1ccc(C(=O)CSc2nnc(-c3ccccc3)n2-c2ccccc2)cc1	KB-V1 cytotox inconclusive (no result: D3 antag, SW480 rereplic, MCF10A rerep)
COc1ccc(NC(=O)N(C2CCCCC2)C(C)c2ccco2)c(OC)c1 (stereo not drawn)	KB-V1 cytotox inconclusive, MCF10A rerep inconclusive

Screening data (PubChem)
